Here are results for 40 molecules from PubChem BioAssay (NCATS).

Inconclusive results are not listed. Calls of active or inactive are those of the source. Calls follow the shape of the dose curve; as a rule, active = well fitted inhibition curve with a large enough effect; inconclusive = small, poorly fitted or top-dose-only effect; inactive = flat fitted curve, though single readings scatter.

The target of this assay is Glutathione peroxidase 1 (Homo sapiens) (UniProt P07203). Description: Primary qHTS Assay for Inhibitors of Recombinant Selenoprotein Glutathione Peroxidase 1 (GPX1) (AID 1845191). Also: nearly all actives have a fitted effect of over 65% in size. To be noted: recombinant GPX1, GR-coupled NADPH fluorescence, 15 min; series mostly up to 48.8 µM; activity, negative = inhibition: at the top concentration. An excerpt: Assay Provider: Elias S.J. Arner MD PhD.
Chain of Glutathione peroxidase 1 (Homo sapiens) (P07203 whole entry, looked up): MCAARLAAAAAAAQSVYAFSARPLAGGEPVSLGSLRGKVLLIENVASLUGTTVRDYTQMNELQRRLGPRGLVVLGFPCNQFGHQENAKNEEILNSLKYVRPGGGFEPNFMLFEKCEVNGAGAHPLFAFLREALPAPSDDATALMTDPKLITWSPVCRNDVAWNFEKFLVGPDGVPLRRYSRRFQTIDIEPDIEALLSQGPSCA
Department of Medical Biochemistry and Biophysics
Karolinska Institutet, Solna, Stockholm, Sweden
Selenoprotein glutathione peroxidases (GPX), like the ubiquitously expressed GPX1 and the ferroptosis modulator GPX4, enact their antioxidant activities by reducing hydroperoxides using glutathione. […] GPX1 and GPX4 inhibitors have thus shown promise as anti-cancer agents. Existing inhibitors are often promiscuous, or modulate GPX activity only indirectly, so novel direct inhibitors identified through screening against GPX1 and GPX4 could be valuable. Here, we developed optimized glutathione reductase (GR)-coupled GPX assays for the biochemical high-throughput screen (HTS) of almost 12,000 compounds with known mechanisms of action. Initial hits were triaged using a GR counter-screen, assessed for isoform specificity using a separate GPX2 assay, and were assessed for general selenocysteine-targeting activity using a thioredoxin reductase (TXNRD1) assay. With this suite of assays, we identified novel GPX1/GPX2- and GPX4-specific inhibitors and can here present a validated pipeline for future discovery research for selenoprotein-targeting agents.
SEQUENCE No. (e.g., 1, 2, 3, etc.); […] (e.g., Cells, Incubation, Reagent, etc.); VALUE; DESCRIPTION.
1; Reagent 1; 3 uL; GPx1 enzyme or no enzyme control in 1536-well, black, solid Greiner assay plate.
2; Compound; 25 nL; Kalypsis pin tool (Wako USA) equipped with a 1536-well pin head.
3; Incubation; 30 min; room temperature.
4; Reagent 2; 1 uL; 10 nM GPX1, 1 mM GSH, 0.5 mM CHP, 0.5 mM NADPH, 100 nM GR, 0.01% BSA substrate
5; Detection; Fluorescence; ViewLux microplate reader, excitation 340 nm and emission 450 nm.
6; Incubation; 15 min; room temperature.
7; Detection; Fluorescence; ViewLux microplate reader, excitation 340 nm and emission 450 nm.
NOTES (numbers refer to Sequence numbers above)
1. 3 uL of 16.66 nM GPX1 and 0.016% BSA in assay buffer (50 mM Tris-HCl, 2 mM EDTA (pH 7.5), 150 mM NaCl) was added to columns 3-48 of 1536-well assay plates using a BioRAPTR Flying Reagent Dispenser (Let's Go Robotics (LGR), Carlsbad, CA). A no-enzyme control (0.01% BSA in TES assay buffer) was added to columns 1-2.
2. 25 nL of test compounds and DMSO controls were added to each well with a pin tool (Kalypsys).
3. The assay plates were incubated for 30 minutes at room temperature.
4. 1 uL of master mix (500 nM glutathione reductase (GR), 5 mM reduced glutathione (GSH), 2.5 mM NADPH in assay buffer) was added. 1 uL of cumene hydroperoxide (CHP) ([2.5 mM] in 50% EtOH) was then added within 5 minutes to initiate the reaction. Final concentrations were: 10 nM GPX1, 1 mM GSH, 0.5 mM CHP, 0.5 mM NADPH, 100 nM GR, 0.01% BSA.
5. Initial fluorescence readout (t=0) at 340/450 nm was measured using a ViewLux multimodal detector (PerkinElmer, Waltham, MA).
7. Endpoint fluorescence readout (t=15) at 340/450 nm was measured 15 min after room temperature incubation.
For `Oc1ccc2c3c1O[C@H]1[C@H](N(CCCl)CCCl)CC[C@@]4(O)[C@@H](C2)N(CC2CC2)CC[C@]314`, the outcome was “inactive [at 9.52 µM]”. In the case of `c1ccc2cc(CC3=NCCN3)ccc2c1`, the “activity, negative = inhibition” value is -13.2% (inactive). The same measure, in the same setting: with `Ic1ccccc1CNC1C2CCN(CC2)C1C(c1ccccc1)c1ccccc1` (stereo not given) the figure was -14.9% (inactive). For the molecule `CP(=O)(O)C1=CCNCC1`, the result was inactive. `CN1CCc2cccc(Cl)c2CC1`: the “activity, negative = inhibition” value was -25.9% (inactive). The same measure, in the same setting: with `Cc1sc2ccccc2c1CC1=NCCN1` the figure was -9.76% (inactive). On to `CCC1C(C)=NN=C(c2ccc(OC)c(OC)c2)c2cc(OC)c(OC)cc21` (stereo not given), for which the “activity, negative = inhibition” value is -15.1% (inactive). With `NC(=O)c1ccc(OCC(O)CN2CC=C(c3ccc(F)cc3)CC2)cc1` (stereo not given), the “activity, negative = inhibition” value was 0.515% (inactive). The same measure, in the same setting: with `CC(C)(C)c1o[nH]c(=O)c1CC(N)C(=O)O` (stereo not given) the figure was 0.442% (inactive).

Regarding `N#CCCN`, the result was inactive. Take `O=[N+]([O-])c1ccc2nc(N3CCNCC3)ccc2c1`: the “activity, negative = inhibition” value was 4.21% (inactive). On the same count and under the same terms, with `O=C1/C(=C/c2ccccc2)C[C@@]2(O)[C@H]3Cc4ccc(O)c5c4[C@@]2(CCN3CC2CC2)[C@H]1O5` the figure was -5.34% (inactive). Consider `CC(=O)c1c(O)c(C)c(O)c(Cc2c(O)c3c(c(C(=O)/C=C/c4ccccc4)c2O)OC(C)(C)C=C3)c1O`, for which the result was inactive. In the case of `CCN1CC2(COC)C3[C@@H](OC)C4C1C3(C1C[C@]3(O)[C@H](OC(=O)c5ccccc5)C1[C@]4(OC(C)=O)[C@@H](O)[C@@H]3OC)[C@H](OC)C[C@H]2O` (stereo not given in full), the “activity, negative = inhibition” value was -6.37% (inactive). In the case of `C[C@H](N)Cc1cccc(C(F)(F)F)c1`, the outcome was inactive. On the same count and under the same terms, with `Cc1cc([C@@H]2CCCN2C)on1` the entry was “inactive”. For the molecule `NC(Cc1cc(O)c(O)cc1O)C(=O)O` (stereo not given), the result was inactive. Consider `C[C@@H]([C@H](O)c1ccccc1)N(C)C`, for which the “activity, negative = inhibition” value is -15.1% (inactive). With `CC12CCC3C(CCC4(O)CC(O)CCC34C=O)C1(O)CCC2C1=CC(=O)OC1` (stereo not given), the result was inactive. The same measure, in the same setting: with `CC(C)CCON=O` the entry was “inactive”. The same measure, in the same setting: with `CN1[C@H]2C[C@H](OC(=O)[C@H](CO)c3ccccc3)C[C@@H]1[C@@H](O)C2` the entry was “inactive”; with `C[C@@]12C[C@@H](c3ccoc3)OC(=O)C1CC[C@]1(C)[C@H]2[C@H]2C=C[C@]1(O)C(=O)O2` (stereo not given in full), “inactive [at 27.7 µM]”.

In the case of `COc1cc2c(cc1OC)[C@@]13CCN4CC5=CCO[C@H]6CC(=O)N2[C@H]1[C@H]6[C@H]5C[C@H]43`, the Potency result was “inactive”. For `Cc1c2ccncc2c(C)c2c1[nH]c1ccccc12`, the “activity, negative = inhibition” value is 1.87% (inactive).

Consider `COC1CC(O[C@H]2CC[C@]3(C=O)C4CC[C@]5(C)[C@@H](C6=CC(=O)OC6)CC[C@]5(O)[C@@H]4CC[C@]3(O)C2)OC(C)C1O[C@@H]1O[C@H](CO)[C@@H](O)[C@H](O)[C@H]1O` (stereo not given in full), for which the “outcome” value is “inactive [at 15.3 µM]”. For the molecule `O=C/C=C/c1ccccc1`, the “activity, negative = inhibition” value is -1.25% (inactive). Take `CO[C@H]1CC=C2CCN3CCC4=C(CC(=O)OC4)[C@]23C1`: the result was inactive. For the molecule `CCCN(CCC)C1Cc2cc(OC)c(OC)cc2C1`, the “activity, negative = inhibition” value is -21.3% (inactive). In the case of `O=[N+]([O-])C(Br)(CO)CO`, the “activity, negative = inhibition” value is 1.88% (inactive).

For `CCNC1(c2cccs2)CCCCC1=O` (stereo not given), the outcome was inactive.

With `N=C(N)c1ccc(CS(=O)(=O)F)cc1`, the result was inactive. The same measure, in the same setting: with `CC1=C2C(=O)C3[C@@H](CC=C4C[C@@H](O)CC[C@@]43C)[C@@H]2CC[C@]12O[C@@H]1C[C@H](C)CN[C@H]1[C@H]2C` (stereo not given in full) the entry was “inactive [at 27.7 µM]”. As to `CNc1ccc2oc(C[C@H]3O[C@@]4(CC[C@H]3C)O[C@H]([C@H](C)C(=O)c3ccc[nH]3)[C@H](C)C[C@H]4C)nc2c1C(=O)O`, the Potency result was “inactive”. For the molecule `CCc1c(C(=O)C(N)=O)c2c(OCC(=O)OC)cccc2n1Cc1ccccc1`, the outcome was inactive. For the molecule `COC([CH2][Hg])CNC(=O)c1ccccc1OCC(=O)O` (stereo not given), the “activity, negative = inhibition” value was -17.7% [at 15.3 µM] (inactive). On to `CC[C@H]1CN2CC[C@H]1C[C@H]2[C@H](O)c1ccnc2ccc(OC)cc12`, for which the “outcome” value was “inactive [at 27.7 µM]”. `CN1CCc2cc(O)cc3c2[C@H]1Cc1ccc(O)c(O)c1-3`: the “activity, negative = inhibition” value was -2.46% (inactive). On the same count and under the same terms, with `CCC1(C)CC(=O)NC(=O)C1` the figure was -5.57% [at 98.3 µM] (inactive). `C/C=C(\C)C(=O)O[C@H]1[C@H](OC(C)=O)[C@]2(CO)[C@H](O)[C@H](O)[C@]3(C)C(=CCC4[C@@]5(C)CC[C@H](O[C@@H]6O[C@H](C(=O)O)[C@@H](O)[C@H](O[C@@H]7OC[C@H](O)[C@H](O[C@@H]8OC[C@H](O)[C@H](O)[C@H]8O)[C@H]7O)[C@H]6O[C@@H]6O[C@H](CO)[C@@H](O)[C@H](O)[C@H]6O)C(C)(C)C5CC[C@]43C)[C@@H]2CC1(C)C` (stereo not given in full): the outcome was “inactive [at 9.52 µM]”. `NC(C(=O)O)c1cc(=O)[nH]o1` (stereo not given): the “activity, negative = inhibition” value is -4.72% (inactive).
